From PubChem BioAssay
Pf growth 96h: Primary qHTS for delayed death inhibitors of the malarial parasite plastid, 96 hour incubation; Potency, µM (doses to about 28.7 µM), without a hit: top-dose activity change, negative = inhibition, usual class: inhibitors; actives 6.9% (n = 320,000); P. falciparum luciferase reporter growth, 96 h; also: potency is read from the fitted curve at half-maximal effect
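Compounds incubated with erythrocytes infected by luciferase-expressing P. falciparum (2% hematocrit, 0.05% parasitemia final) for 96 hours, 37 C in 5% CO2. Growth inhibition scored as decreased luciferase luminescence.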
Giardia FBPA inh: qHTS Assay for Inhibitors of Fructose-1,6-bisphosphate Aldolase from Giardia Lamblia. A8B2U2. purified Giardia FBPA. Potency, µM (doses to about 59.6 µM), without a hit: at the highest dose activity, negative = inhibition, actives largely listed as inhibitors. actives 0.71% (n = 290,000). AID 2451, 2010; also: potency is read from the fitted curve at half-maximal effect; nearly all actives have a fitted effect of over 55% in size
Target sequence (A8B2U2 whole entry, looked up): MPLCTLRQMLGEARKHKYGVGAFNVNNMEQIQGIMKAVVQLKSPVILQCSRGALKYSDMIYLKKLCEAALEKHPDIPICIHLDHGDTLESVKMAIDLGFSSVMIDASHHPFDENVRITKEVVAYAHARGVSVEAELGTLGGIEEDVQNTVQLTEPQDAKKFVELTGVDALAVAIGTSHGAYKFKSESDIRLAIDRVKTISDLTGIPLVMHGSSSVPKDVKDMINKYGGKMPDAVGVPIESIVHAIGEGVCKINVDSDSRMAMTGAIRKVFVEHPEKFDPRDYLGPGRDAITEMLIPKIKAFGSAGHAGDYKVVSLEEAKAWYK
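40 nM FBPA preincubated 10 min at RT with compound (up to 57.5 uM final), then substrate plus GAPDH/TPI/NAD/arsenate coupling and diaphorase/resazurin added. Fluorescence read after 20 min at RT, 525/598 nm.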
Pf growth 48h: Primary qHTS for delayed death inhibitors of the malarial parasite plastid, 48 hour incubation; P. falciparum luciferase growth in erythrocytes, 48 h; Potency, µM (titrated, usually from 28.7 µM), inactives show at the highest dose activity change, negative = inhibition, hits mostly inhibitors; actives 5.9% (n = 310,000); AID 504832, 2011; also: potency is read from the fitted curve at half-maximal effect
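Luciferase-expressing P. falciparum in infected erythrocytes (2% hematocrit, 0.1% parasitemia final) in RPMI 1640/0.5% Albumax were exposed to compound for 48 hours at 37 C, 5% CO2; growth read as luminescence.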
Sm TGR block: qHTS Assay for the Inhibitors of Schistosoma Mansoni Peroxiredoxins; actives 3% (n = 360,000); purified TGR, DTNB reduction, TNB absorbance 405 nm; AID 485364, 2010; Potency, µM (series often up to 114 µM), for the others: top-dose activity change, negative = inhibition, most hits filed as inhibitors; Schistosoma mansoni thioredoxin glutathione reductase (TGR), Q962Y6; also: potency is read from the fitted curve at half-maximal effect; nearly all actives have a fitted effect of over 60% in size
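First, TGR (20 nM dispensed) and NADPH were mixed with compound. Second, a 15 min room-temperature incubation followed. Third, further NADPH and then DTNB were added to start the reaction. Finally, TNB absorbance was monitored kinetically.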
HCMV inh: qHTS Assay for inhibitors of the human cytomegalovirus (HCMV); AID 1259415, 2018; activity change, negative = inhibition, % at 57.5 µM; HFF cells, HCMV-luciferase reporter, 72 h; stronger effect = lower value; actives 4.5% (n = 410,000); in the data active = activity change below about -60%; inconclusive = no clear call, values can overlap the other calls; inactive = above about -39%
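Two compound doses tested in HFFs infected with HCMV-luciferase, MOI 1 PFU/cell, 72 h at 37C. Lysate luminescence read with OneGlo; data normalized against buffer-only and 10uM Salinomycin inhibitor controls.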
An asterisk follows results filed as active. The list is not random: actives were taken first. Their share in the collection is about 14%. Unless noted, calls follow the shape of the dose curve; as a rule, active = well fitted curve in the direction sought with a large enough effect; inconclusive = small, poorly fitted or top-dose-only effect, or another doubt; inactive = no such curve, though single readings can be large; an effect the other way counts as inactive or inconclusive. % is scaled to controls: 0 for no effect and ±100 for the full control effect.

Results for O=C(c1cc(Cl)ccc1OCc1ccccc1)N1CCOCC1 ?
Pf growth 96h: 9.4%; Giardia FBPA inh: 12.4%; Pf growth 48h: 30.9%; Sm TGR block: -7.3%; HCMV inh: 47.4

Results for CN(Cc1nc2ccccc2c(=O)[nH]1)CC(O)COCc1ccco1 (centres undefined) ?
Pf growth 96h: 6.57µM*; Giardia FBPA inh: 13.8%; Pf growth 48h: -6.7%; Sm TGR block: -10.1%; HCMV inh: 19.7

Results for CC(=O)N1c2ccc(S(=O)(=O)NCCc3ccccc3)cc2CC1C (centres undefined) ?
Pf growth 96h: 59.2%; Giardia FBPA inh: 10.5%; Pf growth 48h: 0.0%; Sm TGR block: -16.8%; HCMV inh: -26.1

How did O=C(Nc1ccc2c(c1)OCO2)c1cc2nc(C3CC3)cc(C(F)(F)F)n2n1 do in these assays?
Pf growth 96h: 0.0415µM*; Giardia FBPA inh: -12.0%; Pf growth 48h: 10.9%; Sm TGR block: -25.8%; HCMV inh: -13.5

What do the screens show for `COC(=O)C1=C(c2ccc(-c3ccccc3)c(F)c2)C[C@@H]2CC[C@H]1N2C(=O)N1CCc2cc(OC)c(OC)cc2C1`?
Pf growth 96h: inconclusive; Pf growth 48h: 5.86µM*; Sm TGR block: -4.0%; HCMV inh: -18.3

Results for CC[C@H]1OC(=O)[C@H](C)[C@@H](O[C@H]2C[C@@](C)(OC)[C@@H](O)[C@H](C)O2)[C@H](C)[C@@H](O[C@@H]2O[C@H](C)C[C@H](N(C)C)[C@H]2O)[C@](C)(O)C[C@@H](C)CN(C)[C@H](C)[C@@H](O)[C@]1(C)O ?
Pf growth 96h: 0.135µM*; Pf growth 48h: 13.5µM*; HCMV inh: -10.5

Results for O=c1c(CCc2ccccc2)nc2cnc(N3CCNCC3)nc2n1-c1ccccc1 ?
Giardia FBPA inh: 0.6%

How did Cc1cc2nc3ccc(=[N+](C)C)cc-3sc2cc1N do in these assays?
Pf growth 96h: 0.0329µM*; Giardia FBPA inh: inconclusive; Pf growth 48h: 0.037µM*; Sm TGR block: inconclusive

What do the screens show for `C=CCN1C(=O)/C(=C/c2ccc3c(c2)CCCN3CCC)C(=O)NC1=S`?
Pf growth 96h: 40.0%; Giardia FBPA inh: inconclusive; Pf growth 48h: 21.6%; Sm TGR block: 8.91µM*; HCMV inh: 121.4

How did COC(=O)C1(C)NC(c2ccc(F)cc2)C2C(=O)N(c3ccc(C)cc3)C(=O)C21 (centres undefined) do in these assays?
Pf growth 96h: 2.33µM*; Giardia FBPA inh: 0.5%; Pf growth 48h: -0.6%; Sm TGR block: inconclusive; HCMV inh: 44.6

Results for Cc1cc(=O)[nH]c(SCC(=O)Nc2ccc(S(N)(=O)=O)cc2)n1 ?
Pf growth 96h: 59.6%; Giardia FBPA inh: -11.6%; Pf growth 48h: -15.5%; Sm TGR block: -0.9%; HCMV inh: -61.4*

What do the screens show for `COC(=O)c1ccc(NC(=O)Cn2nnc3ccccc32)cc1`?
Pf growth 96h: 5.22µM*; Giardia FBPA inh: -0.4%; Pf growth 48h: 95.7%; Sm TGR block: -11.9%; HCMV inh: 23.8

How did Cc1ccccc1N(CC(=O)N/N=C/c1cc(Br)c(C)o1)S(C)(=O)=O do in these assays?
Pf growth 96h: inconclusive; Giardia FBPA inh: -6.6%; Pf growth 48h: 10.2%; Sm TGR block: 79.4µM*; HCMV inh: -19.1

What do the screens show for `COc1cccc([C@@H]2Oc3ccc(OC)cc3C(=O)[C@H]2OC(=O)N[C@H]2CCCc3ccccc32)c1`?
Giardia FBPA inh: -5.0%

What do the screens show for `CCCCC(=O)O[C@@]1(C(=O)CO)C(C)CC2C3CCC4=CC(=O)C=C[C@@]4(C)[C@]3(F)C(O)C[C@]21C` (some centres undefined)?
Giardia FBPA inh: -6.2%

Results for CCN(CC)CCCNc1oc(-c2ccc(OC)c(OC)c2)nc1C#N ?
Giardia FBPA inh: -9.7%; Pf growth 48h: -4.3%; Sm TGR block: 6.5%; HCMV inh: 46.0

Results for C=CCNC(=O)COC(=O)COc1ccc(Cl)cc1 ?
Pf growth 96h: 2.0%; Giardia FBPA inh: 1.8%; Pf growth 48h: 0.0%; Sm TGR block: 0.0%; HCMV inh: 58.0

What do the screens show for `CC(=O)Oc1ccc(N2C(=O)C3C(C2=O)C(C(=O)c2ccc(Cl)cc2)N2CCCC32)cc1` (centres undefined)?
Pf growth 96h: 0.1%; Giardia FBPA inh: 16.8%; Pf growth 48h: -59.2%; Sm TGR block: 20µM*; HCMV inh: -32.9

What do the screens show for `CC(=O)N/N=C(\C)CC(=O)NC(C)(C)C`?
Pf growth 96h: 3.7µM*; Giardia FBPA inh: 2.7%; Pf growth 48h: 25.9%; Sm TGR block: -1.3%; HCMV inh: -39.7

How did COc1ccc(C(=O)CN2CCCCC2)cc1 do in these assays?
Pf growth 96h: 16.7%; Giardia FBPA inh: -2.0%; Pf growth 48h: 36.8%; Sm TGR block: -3.8%; HCMV inh: -18.8

How did COc1ccccc1C(CNC(=O)c1cccc(S(=O)(=O)Nc2ccc(F)cc2)c1)N1CCCC1 (centres undefined) do in these assays?
HCMV inh: -6.9

Results for COc1ccc([C@H]2CC(=O)C=C(c3cccc(CO)c3)C2)cc1OC ?
Pf growth 96h: inconclusive; Pf growth 48h: inconclusive; Sm TGR block: -5.7%; HCMV inh: 17.1

What do the screens show for `COc1ccc(O)c(C(=O)c2cnc3c(c2)CN(C)C(=O)N3)c1`?
Pf growth 96h: -6.7%; Giardia FBPA inh: -3.5%; Pf growth 48h: 11.5%; Sm TGR block: -9.7%; HCMV inh: -35.0

How did CC(C)Cc1nc(S(=O)(=O)c2ccc(Cl)cc2)c(N2CCOCC2)o1 do in these assays?
Pf growth 96h: 2.4%; Giardia FBPA inh: -29.4%; Pf growth 48h: -13.8%; Sm TGR block: 2.24µM*

What do the screens show for `COc1ccc(-c2nnc(S/C(=C/c3ccc(Cl)cc3)C(=O)O)o2)cc1`?
Pf growth 96h: inconclusive; Giardia FBPA inh: 7.4%; Pf growth 48h: 5.1%; Sm TGR block: -0.5%; HCMV inh: -39.7

How did O=C(Cc1cccc2ccccc12)Nc1c(F)cccc1F do in these assays?
Pf growth 96h: 37.2%; Giardia FBPA inh: 9.9%; Pf growth 48h: 21.9%; Sm TGR block: 1.2%; HCMV inh: -13.6

How did O=C(OCc1cn([C@H]2C[C@H](c3ccccc3)N(Cc3cccs3)C[C@@H]2O)nn1)c1ccccc1 do in these assays?
HCMV inh: 11.0

What do the screens show for `Cc1noc(C)c1CSc1nc2sc(C)c(C)c2c(=O)n1C1CCCC1`?
Giardia FBPA inh: -2.3%; Pf growth 48h: 4.15µM*; Sm TGR block: 4.5%; HCMV inh: 15.7

How did CC1=C(C#N)C(=O)NC(=O)/C1=C/c1ccc(-c2ccc(S(N)(=O)=O)cc2)o1 do in these assays?
Pf growth 96h: inconclusive; Giardia FBPA inh: 4.2%; Pf growth 48h: 4.7%; Sm TGR block: 8.91µM*; HCMV inh: -31.1

What do the screens show for `Cc1cc2nc(-c3ccc(C#N)cc3)c(Cc3cccc(F)c3)n2c(C)c1Br`?
HCMV inh: 5.4

What do the screens show for `COc1ccc(/C(O)=C2\C(=O)C(=O)N(CCN3CCOCC3)C2c2ccccc2OC)cc1` (centres undefined)?
Pf growth 96h: -12.6%; Giardia FBPA inh: 10.1%; Pf growth 48h: 7.3%; Sm TGR block: -10.0%; HCMV inh: -31.6

What do the screens show for `CCc1nn2c(=O)cc(COC(=O)c3ccccc3)nc2s1`?
Sm TGR block: 1.7%; HCMV inh: 4.3
